Inconclusive results are not listed. Calls of active or inactive are those of the source. How the source made its calls: active means hit-call score of the fitted dose curve at least 0.9, where 1 is the maximum; inconclusive means response in the unintended direction; inactive means score below 0.9.

This assay is described as follows: ATG_XTT_Cytotoxicity: Cytotoxicity Assessment in the Attagene TRANS-FACTORIAL HepG2 Assay (AID 2283584).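 On AC50: cells exposed to compound for 24 h before reading; active means loss of viability signal versus DMSO baseline.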 In short, it runs like this: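 Cells: human HepG2, transiently transfected with MRTU reporter constructs. Exposure 24 h. Readout: XTT, cell number. Baseline/neg ctrl DMSO; loss-of-signal scored.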
On to `O=C(O)COc1cc(Cl)c(Cl)cc1Cl`, for which the compound was called inactive.

Take `O=c1[nH]c(=O)n(Cl)c(=O)n1Cl`: the result was inactive.

For `ClCc1ccccc1CCl`, the outcome was inactive.

On to `C[As+](C)(C)CC(=O)[O-]`, for which the compound was called inactive.

Take `NC(=O)c1ccc(N)nc1`: the result was inactive.

`Cc1ccc2nc3sc(=O)sc3nc2c1`: the outcome was inactive.

Consider `O=c1nc(O)n(Cl)c(=O)n1Cl`, for which the call was inactive.

`Cc1ccccc1OP(=O)(Oc1ccccc1)Oc1ccccc1`: the result was inactive.

As to `Fc1cccc(Cl)c1CCl`, the outcome was inactive.

On to `Cc1cccc(OP(=O)(Oc2cccc(C)c2)Oc2cccc(C)c2)c1`, for which the compound was called inactive.

As a reminder, the AC50 is the concentration giving half of the maximal activity seen. `CC(C)(c1ccc(O)c(-c2ccccc2)c1)c1ccc(O)c(-c2ccccc2)c1`: the AC50 was 22.2 µM (active).

`C1CN2CCN1CC2`: the compound was called inactive.

Turning to `ClCCN1CCOCC1`, the call was inactive.

On to `CCOP(=O)(OCC)SCCSCC`, for which the call was inactive.

In the case of `NNCCO`, the call was inactive.

`N#Cc1ccccc1N`: the compound was called inactive.

As for `CCOCn1c(-c2ccc(Cl)cc2)c(C#N)c(Br)c1C(F)(F)F`, the compound was classed as inactive.

Turning to `Oc1c(Br)cc(Br)cc1Br`, the result was inactive.

As for `c1ccc2sc(SNC3CCCCC3)nc2c1`, the result was inactive.

Take `CN(C)CCN(C)C`: the call was inactive.

On to `CN(N=O)c1ccc([N+](=O)[O-])cc1`, for which the compound was called inactive.

Take `O=C1C=CC(=O)c2ccccc21`: the AC50 was 49.2 µM (active).

Regarding `C[N+](C)(C)Cc1ccccc1`, the result was inactive.

Turning to `C=CCOC(N)=O`, the outcome was inactive.

On to `COCC(=O)N(c1c(C)cccc1C)[C@H](C)C(=O)OC`, for which the compound was classed as inactive.

On to `CCCSP(=S)(OCC)Oc1ccc(Cl)cc1Cl` (centres undefined), for which the outcome was inactive.

With `C=C(C)C(=O)OCCCCOC(=O)C(=C)C`, the compound was called inactive.

With `N#Cc1ccccc1Cl`, the result was inactive.

With `BrCC(Br)c1ccccc1` (centres undefined), the outcome was inactive.

These data come from PubChem BioAssay (EPA / NIEHS).
